Assay outcomes (PubChem)
HSP90 inh = HSP90 refolding inhibition in rabbit reticulocyte lysate; luciferase refolding luminescence, 3 h; inhibition, % at 5.6 µM; 290,000 compounds, 0.91% hits;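 active = inhibition above the screen-wide mean plus 3 SD, computed separately per campaign, cut at about 16% in these data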;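 also: 0% = DMSO wells and 100% = 60 µM geldanamycin wells; inhibitors lower the luminescence because luciferase stays unfolded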
Platelet DG rel = platelet dense granule release activity; human platelet-rich plasma, SFLLRN dense granule ATP release, luminescence; inhibition, %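 (compounds screened at 7.5 µM in platelet-rich plasma)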; 300,000 compounds, 0.22% hits;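 active = mean replicate score, as percent of positive control, at or above 50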
SENP7 inh = blocks the human protease SENP7. AID 434973. recombinant SENP7, Z-RLRGG-aminoluciferin luminescence, 40 min. Q9BQF6. 330,000 compounds, 1.5% hits. inhibition, % at 5 µM;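 active = inhibition above about 50% at the single test dose, limit read from the data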;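 also: plate controls were DMSO with enzyme for no effect and no enzyme buffer wells for full effect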
SENP8 block-1 = inhibitors of human SENP8 protease; inhibition, % at 10 µM; Q96LD8; 330,000 compounds, 1.2% hits; purified SENP8, Z-RLRGG-aminoluciferin cleavage, luminescence; in the data active = inhibition above about 50%
Target sequence (Q96LD8 whole entry, looked up): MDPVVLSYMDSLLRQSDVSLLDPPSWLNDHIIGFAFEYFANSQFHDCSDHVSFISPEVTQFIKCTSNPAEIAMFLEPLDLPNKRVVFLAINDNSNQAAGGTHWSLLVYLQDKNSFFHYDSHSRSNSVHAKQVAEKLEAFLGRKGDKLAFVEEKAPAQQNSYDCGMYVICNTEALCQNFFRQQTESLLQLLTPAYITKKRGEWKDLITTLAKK
SENP6 inh = inhibitors of human SENP6 protease. inhibition, % at 10 µM. 330,000 compounds, 1.8% hits. Q9GZR1. Recombinant SENP6 catalytic domain, aminoluciferin luminescence;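 active = inhibition above about 50% at the single tested dose, limit read from the data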;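 also: plate controls were DMSO wells with enzyme for no effect and DMSO wells lacking enzyme for full effect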
Target sequence (Q9GZR1 628-1112 limits assumed): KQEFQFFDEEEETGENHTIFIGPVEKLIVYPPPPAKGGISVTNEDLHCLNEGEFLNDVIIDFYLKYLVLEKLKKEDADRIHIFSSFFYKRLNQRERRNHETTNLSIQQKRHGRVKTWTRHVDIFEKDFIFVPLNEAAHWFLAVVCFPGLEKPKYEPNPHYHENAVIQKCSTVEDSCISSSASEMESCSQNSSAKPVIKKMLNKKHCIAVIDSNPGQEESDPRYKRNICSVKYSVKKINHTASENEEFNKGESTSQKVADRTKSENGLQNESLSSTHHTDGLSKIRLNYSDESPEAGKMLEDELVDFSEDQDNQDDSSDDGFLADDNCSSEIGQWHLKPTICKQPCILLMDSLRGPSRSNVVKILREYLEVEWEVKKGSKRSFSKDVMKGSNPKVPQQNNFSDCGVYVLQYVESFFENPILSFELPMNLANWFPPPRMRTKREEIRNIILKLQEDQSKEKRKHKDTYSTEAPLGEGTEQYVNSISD
SENP8 block-2 = SENP8 (human) protease inhibition. Q96LD8. recombinant SENP8, Nedd8 substrate fluorescence. inhibition, % at 20 µM. 360,000 compounds, 0.64% hits; in the data active = inhibition mostly above about 40%, no sharp cut-off; inactive = mostly below about 27%
HSP90 confirm = HSP90 inhibition, confirmation assay. shares compounds with HSP90 inh. rabbit reticulocyte lysate, luciferase refolding luminescence, 3 h. inhibition, % at 5.9 µM. 2,300 compounds, 64% hits. AID 1846; in the data active = inhibition above about 18%;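 also: 0% = vehicle wells and 100% = reference inhibitor wells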
FLuc counter = counter-screen for HSP90 inhibitors: inhibitors of firefly luciferase; purified native firefly luciferase, luminescence; AID 1847; inhibition, % at 5.9 µM; shares compounds with HSP90 inh; 2,300 compounds, 48% hits;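 active = inhibition above the mean inhibition of all tested sample wells plus 3 SD, cut at about 10% in these data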;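 also: 0% = DMSO with luciferase and 100% = wells lacking luciferase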
An asterisk follows results filed as active; / = not tested or not shown. The list is not random: actives were taken first. Their share in the collection is about 2.8%.

SMILES | HSP90 inh | Platelet DG rel | SENP7 inh | SENP8 block-1 | SENP6 inh | SENP8 block-2 | HSP90 confirm | FLuc counter
Cn1c2ccccc2c(=O)c2ccc(C#Cc3ccc(N)cc3)cc21 | 24.3* | 1.0 | -5.0 | 6.6 | -17.6 | -486.2 | 31.5* | 0.4
Cc1ccc(C(=O)CSc2nnnn2C(C)C)c(C)c1 | 55.5* | 2.4 | -0.3 | -12.3 | -31.8 | 26.1 | 78.6* | 72.0*
O=C(CCOc1ccccc1)Nc1ccccc1F | 0.1 | 4.1 | -3.2 | -4.1 | -4.6 | 18.8 | / | /
Cc1sc2ncnc(SCC(=O)c3ccc(O)cc3O)c2c1C | 19.3* | 4.9 | 5.5 | 8.2 | 6.0 | 12.4 | -10.5 | -11.4
Cc1c(C(=O)Nc2ccc3c(c2)OCCO3)cnn1C | 34.9* | 8.7 | -4.6 | -20.9 | -12.7 | 6.1 | 56.8* | 60.3*
Cc1ccc(NC(=O)Nc2ccc(F)c(Cl)c2)cc1 | 0.7 | 0.2 | 33.7 | 1.0 | -0.1 | 24.4 | / | /
Cc1cccc(CN2CCN(C3CN(Cc4cn(Cc5ccccc5C(F)(F)F)nn4)S(=O)(=O)C3)CC2)c1 (stereo unspecified) | / | / | / | / | / | 23.4 | / | /
CC(C)OC(=O)C1Cc2ccccc2CN1S(=O)(=O)c1cccs1 (stereo unspecified) | 0.5 | 2.4 | -8.8 | -3.7 | -11.1 | 6.6 | / | /
COC(=O)CC1C(=O)NC(C)=C1C(=O)OC (stereo unspecified) | 36.7* | -5.7 | 0.4 | -7.9 | -7.5 | / | 2.7 | 0.9
Cc1ccc(NC(=O)c2cc(S(=O)(=O)N3CCOCC3)cn2C)c(C)c1 | 1.4 | 40.9 | 16.1 | -9.6 | -38.9 | 7.1 | / | /
Cc1ccc(NC(=O)c2nnn(-c3ccc4c(c3)OCCO4)c2N)cc1 | -5.6 | 16.9 | -11.3 | -13.0 | -12.7 | 1.3 | / | /
COc1ccc(C(=O)O)cc1S(=O)(=O)N1CCN(c2ccccn2)CC1 | 17.3* | 1.0 | 6.0 | -6.1 | -3.8 | 5.8 | -6.6 | -13.1
COc1ccc(OC)c(N=Nc2c(O)c3ccccc3[nH]c2=O)c1 | / | / | / | / | / | 21.4 | / | /
Cc1ccc(C)c(N(Cc2cc3ccc(C)cc3[nH]c2=O)C(=O)c2ccco2)c1 | 18.3* | 1.5 | -3.2 | -8.5 | -14.8 | -67.7 | 0.8 | -5.1
O=C(NC1CCCCC1)c1ccc2c(c1)OCO2 | 6.4 | -10.4 | 9.0 | -7.6 | 0.8 | 4.0 | / | /
CCC(C)[C@H]1COCCS(=O)(=O)N1Cc1ccc(Br)cc1 (stereo partly specified) | -3.2 | -1.6 | -2.0 | 2.5 | -14.8 | 9.4 | / | /
O=C(O)C1=C[C@@H](c2ccccc2)C[C@@H](OCc2ccc(CO)cc2)O1 | 2.5 | 5.1 | 10.9 | -12.9 | -9.6 | 12.1 | / | /
COc1cccc(-c2onc3ccc(C(=O)/C=C/N(C)C)cc23)c1 | 1.5 | -0.6 | 4.9 | -0.2 | 19.0 | -8.6 | / | /
COc1ccc(O)c(C(=O)CC(=O)c2ccccc2)c1 | 24.5* | 1.6 | -11.9 | 22.3 | 38.7 | / | 7.8 | -22.5
Cc1ccc(C(=O)NC2CCCCCCC2)c(Cl)c1 | 41.9* | -6.7 | -6.7 | 2.0 | 13.1 | 15.1 | 63.5* | 53.1*
CCOC(=O)c1csc(COc2ccc(OC)cc2)n1 | 20.3* | -9.3 | 6.5 | 13.9 | 22.1 | 6.9 | 51.9* | -13.1
COCCCN=C1NN=C(c2cc(C)n(Cc3ccccc3Cl)c2C)CS1 | 21.3* | -8.4 | 2.4 | 4.5 | -16.1 | -3.3 | 48.1* | 22.9*
CC(C)c1ccc(C(=O)NC2=NCCS2)cc1 | 17.6* | -1.3 | 12.2 | 2.3 | 33.7 | 14.9 | 42.3* | 38.1*
CCCOC(=O)Nc1ccc(N2CCCCC2)cc1 | 20.6* | -5.3 | -10.9 | -17.6 | 3.2 | 11.4 | 33.5* | 20.9*
O=C(O)c1ccc(COc2ccc3c(c2)CCC3)cc1 | 48.9* | 13.0 | 51.0* | 83.7* | 94.8* | 9.9 | 62.9* | 16.8*
SMILES | HSP90 inh | Platelet DG rel | SENP7 inh | SENP8 block-1 | SENP6 inh | SENP8 block-2 | HSP90 confirm | FLuc counter
Cc1ccc2nc(NC(=O)CSCC(=O)OCC(=O)c3ccccc3)sc2c1 | 65.6* | -11.5 | / | / | / | -1.8 | 78.5* | -9.8
CC(=O)Nc1ccc(C(=O)OCc2ccccc2Br)cc1 | -0.8 | 15.9 | 4.6 | -13.0 | -7.6 | 13.3 | / | /
COc1cccc(N=c2oc3ccccc3cc2-c2nc3ccccc3[nH]2)c1 | 24.1* | 4.1 | -8.1 | 4.9 | -1.0 | -352.0 | -1.7 | -12.9
Cc1cc(C)n2nc(SCC(=O)Nc3ccccc3C)nc2n1 | -2.5 | 4.9 | 1.4 | 9.5 | -13.7 | -6.3 | / | /
O=C(NCCc1ccccc1)Nc1nnc([C@@H]2C[C@H](O)[C@@H](CO)O2)s1 | / | / | / | / | / | 14.4 | / | /
O=C(Nc1cccc(-c2nc3ncccc3o2)c1)c1sc2ccccc2c1Cl | 19.6* | 0.6 | 5.7 | -11.2 | -10.2 | 5.6 | -5.8 | -15.9
Cc1noc(C)c1NC(=O)Nc1ccc2c(c1)C(=O)N([C@H](C)CO)C[C@H](C)[C@@H](CN(C)C(=O)Nc1ccc3c(c1)OCO3)O2 | / | / | -8.0 | 7.0 | 16.6 | 8.3 | / | /
O=C(Cn1nc(-c2cccc(Cl)c2)ccc1=O)NCC1COCCO1 (stereo unspecified) | / | -17.7 | 16.2 | 1.2 | -6.4 | 5.7 | / | /
Cc1cc[n+](-c2[nH]c(=O)sc2/C=N/N=C(\[O-])c2ccncc2)cc1C | 0.7 | -20.3 | -18.9 | -23.4 | -3.6 | 21.8 | / | /
Cc1ccc2nc(-c3sc4nc(C)cc(C)c4c3N)[nH]c2c1 | 24.8* | 2.5 | -11.2 | -17.8 | -20.8 | -285.4 | 23.3* | 18.8*
Cc1csc(SC(C)C(=O)Nc2ccccc2C)n1 (stereo unspecified) | / | / | 6.9 | 2.0 | 5.8 | -2.5 | / | /
C[n+]1ccc(/C=C/c2cccs2)cc1 | 28.3* | -3.0 | 5.5 | 4.5 | 2.6 | -34.6 | -0.4 | -4.1
CCN(CC)c1ccc(N)cc1 | / | / | 6.0 | 1.9 | -2.2 | 5.9 | / | /
CC(=O)Nc1cccc(C(=O)Nc2ccccc2C(=O)O)c1 | 1.5 | 4.6 | 4.8 | -11.5 | -11.4 | 17.1 | / | /
O=C(Nc1ccc(O)cc1C(=O)O)c1ccc2c(c1)C(=O)N(Cc1ccco1)C2=O | -3.0 | 1.9 | -2.2 | 0.2 | -10.8 | 17.9 | / | /
Cc1cc[n+](-c2[nH]c(=O)sc2/C=N/N=C(\[O-])c2ccccc2)cc1C | 18.2* | -0.7 | / | / | / | 6.7 | -6.4 | -14.2
O=C(O)c1cccc(NS(=O)(=O)c2ccc3c(c2)C(=O)c2ccccc2C3=O)c1 | 22.2* | 9.9 | 2.2 | 3.4 | 13.0 | 39.1 | 6.5 | -4.2
